# Source: PubChem
# Only some compounds are listed: those with a hit (about 2.3% of all), similar ones and a draw of the others.
# Coupling enz: qHTS Assay for Inhibitors of Fructose-1,6-bisphosphate Aldolase from Giardia Lamblia: Coupling assay counterscreen; activity change, negative = inhibition, % at 58.2 µM, hits read low; hit rate 0.67% among 290,000; coupling enzyme system counterscreen, AmpLite Red fluorescence; in the data active = activity change below about -30%; note: % is set by controls: 0 for no effect and ±100 for the full control effect
#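 Counterscreen of the coupled detection system alone, without aldolase: glyceraldehyde-3-phosphate coupling enzymes plus AmpLite Red readout. Compounds at 57.5 uM final, 10 min RT preincubation, 20 min RT reaction, fluorescence 525/598 nm.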
# VDR inh: Inhibitors of the vitamin D receptor (VDR): qHTS; Vitamin D3 receptor (Homo sapiens), P11473; VDR-SRC2-3 peptide fluorescence polarization, 2 h; Potency, µM, inactives show max response, negative = inhibition, most hits filed as inhibitors; hit rate 0.93% among 400,000; AID 504847, 2011; note: potency is the fitted concentration of half-maximal effect; % is set by controls: 0 for no effect and ±100 for the full control effect
# Target sequence (P11473 whole entry, looked up): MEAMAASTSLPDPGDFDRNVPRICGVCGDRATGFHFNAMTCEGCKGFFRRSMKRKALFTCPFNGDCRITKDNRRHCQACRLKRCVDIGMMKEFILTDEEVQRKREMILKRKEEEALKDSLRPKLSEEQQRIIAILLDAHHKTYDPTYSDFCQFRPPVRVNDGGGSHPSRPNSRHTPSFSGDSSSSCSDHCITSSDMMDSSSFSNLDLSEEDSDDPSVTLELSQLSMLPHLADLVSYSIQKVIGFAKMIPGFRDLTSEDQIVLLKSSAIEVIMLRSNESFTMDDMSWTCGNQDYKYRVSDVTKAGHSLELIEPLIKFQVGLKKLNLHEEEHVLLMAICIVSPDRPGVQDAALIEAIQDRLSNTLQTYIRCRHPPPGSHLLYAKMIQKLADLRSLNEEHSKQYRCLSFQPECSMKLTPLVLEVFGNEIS
#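 Measured by FP: displacement of SRC2-3 coactivator peptide from VDR by library compounds, following a two-hour ambient incubation.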
# JMJD2E inh: qHTS Assay for Inhibitors of Human Jumonji Domain Containing 2E (JMJD2E); hit rate 1.6% among 230,000; Lysine-specific demethylase 4E (Homo sapiens), B2RXH2; AID 2147, 2009; JMJD2E catalytic domain, FDH-coupled NADH fluorescence (FDH is formaldehyde dehydrogenase); Potency, µM (highest dose often 57.1 µM), without a hit: at the highest dose activity change, negative = inhibition, usual class: inhibitors; active = well fitted inhibition curve with a large enough effect, not every such curve was filed as active; inconclusive = small, poorly fitted or top-dose-only effect, or another doubt; inactive = no such curve, though single readings can be large or run the other way;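 note: potency is the fitted concentration of half-maximal effect; 0% = wells with enzyme and -100% = buffer wells without enzyme; nearly all actives have a fitted effect of over 50% in size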
# GoLoco inh red: qHTS Assay for Inhibitors of RGS12 GoLoco Motif Activity (Red Fluorophore) | Guanine nucleotide-binding protein G(i) subunit alpha-1 (Homo sapiens), P63096 | Gai1:RGS12 GoLoco peptide FP, rhodamine, 10 min | hit rate 0.44% among 230,000 | Potency, µM (highest dose often 61.6 µM), for inactives: top-dose activity, negative = inhibition, hits mostly inhibitors; active = well fitted inhibition curve with a large enough effect, not every such curve was filed as active; inactive = no such curve, though single readings can be large or run the other way; note: potency is the fitted concentration of half-maximal effect; % is set by controls: 0 for no effect and ±100 for the full control effect; nearly all actives have a fitted effect of over 30% in size
# HttQ103 aggreg: qHTS Multiplex Assay to Identify Dual Action Probes in a Cell Model of Huntington: Aggregate Formation (GFP) | Potency, µM (series often up to 46.1 µM), for the others: top-dose activity change, negative = inhibition, most hits filed as inhibitors | PC12 HttQ103-GFP aggregates, Acumen cytometry, 40 h | hit rate 1.1% among 220,000 | AID 1688, 2009; note: potency is the fitted concentration of half-maximal effect; % is set by controls: 0 for no effect and ±100 for the full control effect; nearly all actives have a fitted effect of over 60% in size
#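 Read-out: GFP aggregate count by laser scanning cytometer (488 nm excitation, 500-530 nm emission, 1–25 µm objects >6 SD above background). Cells: PC12, inducible HTTex1-Q103-GFP, 100 nM tebufenozide; compounds titrated.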
# HTT cytoprotect: qHTS Multiplex Assay to Identify Dual Action Probes in a Cell Model of Huntington: Cytoprotection (ATP). PC12 HTT-Q103 induced, cytoprotection, ATP luminescence, 40 h. Potency, µM (doses to about 56.4 µM), for the others: cytoprotection (ATP increase), usual class: activators. hit rate 0.14% among 230,000; note: potency is the fitted concentration of half-maximal effect; % of control where 0% means no effect; nearly all actives have a fitted effect of over 45% in size
#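 Compounds added alongside 100 nM tebufenozide, which induces toxic Q103 huntingtin exon 1-GFP in stable PC12 cells; surviving cells quantified by luminescent ATP measurement. Medium: phenol red-free DMEM, 5% equine and 5% calf serum.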
# Active calls of the source: *; ? = inconclusive; · = no result shown; ! = a repeat was not active; [ ] = dose if it differs, or a comment. Unless noted, calls come from the whole dose curve; as a rule, active = well fitted curve in the direction sought with a large enough effect; inconclusive = small, poorly fitted or top-dose-only effect, or another doubt; inactive = no such curve, though single readings can be large; an effect the other way counts as inactive or inconclusive.
SMILES,Coupling enz,VDR inh,JMJD2E inh,GoLoco inh red,HttQ103 aggreg,HTT cytoprotect
COC(=O)CCC(=O)OC1(C)C(=O)C=C2C=C(C3CC3)N(CCCCO)C=C2C1=O (stereo unspecified),-40*!,-12%,20µM*!,-8%[14.2 µM],-13%[9.22 µM],-18%[10 µM]
COc1ccc2nc(-c3ccc(N(C)C)cc3)sc2c1,-2,·,·,·,·,·
Cc1cc(C)nc(-n2ncc(C#N)c2N)n1,-3,-19%,6%,2%,6%[9.22 µM],21%[10 µM]
c1coc(CSSCc2ccco2)c1,·,22µM*,·,·,·,·
Cc1ccc(N2C(=O)CC(Sc3ccccc3C(=O)O)C2=O)cc1C (stereo unspecified),2,8%,-12%,-15%,-8%[9.22 µM],-23%
NSc1nc(N)c2nc(-c3ccccc3)c(-c3ccccc3)nc2n1,3,8.9µM*,?,11%,21%,-1%
O=C(CSc1ccc(F)cc1)N1CCC(c2nc3ccccc3s2)CC1,1,4%,1%,-9%,-1%,-67%
CCCCn1nc(C(=O)N(C)C2CCCCC2)c2ccccc2c1=O,·,11%,·,·,·,·
COc1ccccc1N1CCN(C(c2cc3ccc(C)cc3[nH]c2=O)c2nnnn2C2CCCC2)CC1 (stereo unspecified),-34*,-16%,?,2%,6%,-32%
O=C(N/N=C/c1c(O)n(-c2ccccc2Cl)c(=O)c2ccccc12)C1COc2ccccc2O1 (stereo unspecified),15,-10%,?,138%,13µM*,4%[10 µM]
COc1cccc(C2CC(C(F)(F)F)n3ncc(C(=O)NCc4ccco4)c3N2)c1 (stereo unspecified),-2,-8%,1%,14%,2.8µM*,1%[0.074 µM]
COC(=O)CCCC1=CC2=CC(=O)C(C)(OC(=O)c3cccs3)C(=O)C2=CN1C1CCCCC1 (stereo unspecified),-41*!,0%,?,-2%[14.2 µM],-2%[9.22 µM],23%[10 µM]
N#Cc1nccnc1S(=O)(=O)c1cccs1,-1,35µM*,-15%,-15%,-39%[9.22 µM],-22%[10 µM]
O=C(O)/C=C(/C(=O)O)[C@]12CCN3CC4=CCO[C@@H]5CC(=O)N[C@@H]1C5[C@H]4C[C@H]32 (stereo partly specified),·,·,·,0%[14.2 µM],·,·
COc1ccc(-c2coc3ccc(O[C@@H]4O[C@@H](COC(C)=O)[C@@H](OC(C)=O)[C@@H](OC(C)=O)[C@H]4OC(C)=O)cc3c2=O)cc1,·,·,·,·,·,-38%
O=c1cc(-c2ccccc2Cl)oc2c([N+](=O)[O-])ccc(O)c12,1,-20%,·,-12%[88.7 µM],·,-32%
COc1cc2ccccc2cc1C(=O)N1CCN(c2nc3c(F)cc(F)cc3s2)CC1,·,-3%,·,·,·,·
COc1ccc(C(=O)/C(=C/c2cccs2)c2nc3ccccc3o2)cc1,-3,32µM*,-4%,-10%,1%,?
CC[C@@H]1/C=C(\C)C[C@H](C)C[C@H](OC)[C@H]2O[C@@](O)(C(=O)C(=O)N3CCCC[C@H]3C(=O)O[C@H](/C(C)=C/[C@@H]3CC[C@H](Cl)[C@H](OC)C3)[C@H](C)[C@@H](O)CC1=O)[C@H](C)C[C@@H]2OC,·,-2%,·,·,-8%,7%
CCOc1ccccc1CNC(=O)c1cc2c(=O)n(Cc3cccnc3)ccc2nc1C,·,8%,·,·,·,·
Cc1cc(C([O-])=C(C(=S)Nc2ccc(F)cc2)[n+]2ccccc2)c(C)n1-c1ccc(F)cc1,·,-15%,·,·,·,·
O=C1C2C3C=CC(C3)C2C(=O)N1CNc1ccc(O)cc1 (stereo unspecified),-54*,·,?,-34%,?,-26%
COc1ccc2c(c1)OCC(Cc1ccc(OC)c(O)c1)C2=O (stereo unspecified),1,1%,-2%,-7%,·,-253%
C=CCN(CC=C)C(=S)NC(=O)/C=C/c1ccccc1,13,20µM*,-2%,-1%,17%,·
O=C(/C=C/c1cccc([N+](=O)[O-])c1)c1ccc([N+](=O)[O-])o1,·,2.8µM*,·,·,·,·
O=C(Cc1c[nH]c2ccccc12)N/N=C/c1ccccc1O,0,-6%,25µM*,2%,-17%[9.22 µM],26%[10 µM]
O=C(C1=C[C@H](c2ccccc2)C[C@H](OCc2ccc(CO)cc2)O1)N1CCN(Cc2ccccc2)CC1,-1,-17%,20µM*,-1%,9%[9.22 µM],10%[10 µM]
Clc1nssc1=Nc1nncs1,·,5.6µM*,·,·,·,·
Cc1c(Cl)cccc1NC(=O)CCn1c(=O)c2cccn2c2ccccc21,·,-1%,·,·,·,·
